Laboratory results as given in the supplement of paper PMC10849652.
Of roughly 7,900 targets only a part is listed; those with a hit were picked by preference. About 0.6% of all pairs of compound and target were hits. Values without a mark were called inactive.

Tests used:
Assay in all cases: log2 fold change, soluble protein after heating vs DMSO (PISA); higher = thermal stabilisation; K562 cells, 10 uM, 30 min; active = over 0.2 and 3.5 SD of the protein, either way, in both replicates (recomputed)
[1] = compound: CC1=C(C=C(C=C1)NC(=O)C2=CC(=CC=C2)C(C)(C)C#N)NC3=CC4=C(C=C3)N=CN(C4=O)C
Method in brief: (§1)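 Quantification of soluble protein used TMTpro 16plex LC-MS/MS, with channel sums equalised. Samples were the supernatant after 21,000xg for 90 min of pooled aliquots from K562 cells (2×10^6 cells/mL) treated with 10 μM compound for 30 min, heated for 3 min over 48°C-58°C, and extracted in PBS with 0.5% NP-40 at 4°C. Values, from duplicates, describe thermal stability against control samples on a log2 fold-change scale.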

[2] = compound: CC1=C(C=C(C=C1)NC(=O)C2=CC(=CC=C2)N(C)C)NC(=O)C3=CC=C(C=C3)O
Method in brief: as §1

[3] = compound: CC1=CC=C(C=C1)SC2=C3C=C(SC3=CN=C2)C(=O)N
Method in brief: as §1

[4] = compound: CC1=NC(=CC=C1)C2=C(N=C(N2)C(C)(C)C)C3=CC4=NC=CN=C4C=C3
Method in brief: as §1

Nexturastat A = compound: CCCCN(Cc1ccc(C(=O)NO)cc1)C(=O)Nc1ccccc1 [Nexturastat A]
Method in brief: as §1

vemurafenib = compound: CCCS(=O)(=O)Nc1ccc(F)c(C(=O)c2c[nH]c3ncc(-c4ccc(Cl)cc4)cc23)c1F [vemurafenib]
Method in brief: as §1

[5] = compound: CCCS(=O)(=O)Nc1ccc(F)c(C(=O)c2c[nH]c3ncc(Cl)cc23)c1F
Method in brief: as §1

[6] = compound: CCCc1cc(C)[nH]c(=O)c1CNC(=O)c1cc(-c2ccnc(N3CCN(C)CC3)c2)cc2c1cnn2C(C)C
Method in brief: as §1

givinostat = compound: CCN(CC)Cc1ccc2cc(COC(=O)Nc3ccc(C(=O)NO)cc3)ccc2c1 [givinostat]
Method in brief: as §1

barasertib = compound: CCN(CCCOc1ccc2c(Nc3cc(CC(=O)Nc4cccc(F)c4)[nH]n3)ncnc2c1)CCOP(=O)(O)O [barasertib]
Method in brief: as §1

[7] = compound: CC[C@@H]1C(=O)N(C)c2cnc(Nc3ccc(C(=O)NC4CCN(C)CC4)cc3OC)nc2N1C1CCCC1
Method in brief: as §1

volasertib = compound: CC[C@@H]1C(=O)N(C)c2cnc(Nc3ccc(C(=O)N[C@H]4CC[C@H](N5CCN(CC6CC6)CC5)CC4)cc3OC)nc2N1C(C)C [volasertib]
Method in brief: as §1

[8] = compound: CC[C@H](C)N1C=C(C2=C(C=C(C=C21)C3=CN=C(C=C3)N4CCNCC4)C(=O)NCC5=C(C=C(NC5=O)C)C)C
Method in brief: as §1

epoxomicin = compound: CC[C@H](C)[C@@H](C(=O)N[C@@H]([C@@H](C)O)C(=O)N[C@@H](CC(C)C)C(=O)[C@]1(CO1)C)NC(=O)[C@H]([C@@H](C)CC)N(C)C(=O)C [epoxomicin]
Method in brief: as §1

[9] = compound: CCn1c(C(=O)N(C2CC2)C2CC2)cc2c3c(ncn3C)c(Nc3cc(C)n(C)n3)nc21
Method in brief: as §1

[10] = compound: CCn1cc(-c2ccnc3[nH]c(-c4cccc(CN(C)C)c4)cc23)c(-c2ccc(NC(=O)N(C)C)cc2)n1
Method in brief: as §1

[11] = compound: CN(C)CC(=O)Nc1ccc2[nH]c(=O)c3ccccc3c2c1
Method in brief: as §1

rosiglitazone = compound: CN(CCOC1=CC=C(C=C1)C[C@H]2C(=O)NC(=O)S2)C3=CC=CC=N3 (racemic) [rosiglitazone]
Method in brief: as §1

[12] = compound: CN1C2=C(C3=C1C(=O)N(N=C3)CC4=CC(=CC=C4)N)SC(=C2)S(=O)C
Method in brief: as §1

[13] = compound: CN1CCC(CNc2ccc3ncc(-c4cccc(OC(F)(F)F)c4)n3n2)CC1
Method in brief: as §1

Sequence of UniProt Q96QZ7 (Q96QZ7 whole entry, looked up): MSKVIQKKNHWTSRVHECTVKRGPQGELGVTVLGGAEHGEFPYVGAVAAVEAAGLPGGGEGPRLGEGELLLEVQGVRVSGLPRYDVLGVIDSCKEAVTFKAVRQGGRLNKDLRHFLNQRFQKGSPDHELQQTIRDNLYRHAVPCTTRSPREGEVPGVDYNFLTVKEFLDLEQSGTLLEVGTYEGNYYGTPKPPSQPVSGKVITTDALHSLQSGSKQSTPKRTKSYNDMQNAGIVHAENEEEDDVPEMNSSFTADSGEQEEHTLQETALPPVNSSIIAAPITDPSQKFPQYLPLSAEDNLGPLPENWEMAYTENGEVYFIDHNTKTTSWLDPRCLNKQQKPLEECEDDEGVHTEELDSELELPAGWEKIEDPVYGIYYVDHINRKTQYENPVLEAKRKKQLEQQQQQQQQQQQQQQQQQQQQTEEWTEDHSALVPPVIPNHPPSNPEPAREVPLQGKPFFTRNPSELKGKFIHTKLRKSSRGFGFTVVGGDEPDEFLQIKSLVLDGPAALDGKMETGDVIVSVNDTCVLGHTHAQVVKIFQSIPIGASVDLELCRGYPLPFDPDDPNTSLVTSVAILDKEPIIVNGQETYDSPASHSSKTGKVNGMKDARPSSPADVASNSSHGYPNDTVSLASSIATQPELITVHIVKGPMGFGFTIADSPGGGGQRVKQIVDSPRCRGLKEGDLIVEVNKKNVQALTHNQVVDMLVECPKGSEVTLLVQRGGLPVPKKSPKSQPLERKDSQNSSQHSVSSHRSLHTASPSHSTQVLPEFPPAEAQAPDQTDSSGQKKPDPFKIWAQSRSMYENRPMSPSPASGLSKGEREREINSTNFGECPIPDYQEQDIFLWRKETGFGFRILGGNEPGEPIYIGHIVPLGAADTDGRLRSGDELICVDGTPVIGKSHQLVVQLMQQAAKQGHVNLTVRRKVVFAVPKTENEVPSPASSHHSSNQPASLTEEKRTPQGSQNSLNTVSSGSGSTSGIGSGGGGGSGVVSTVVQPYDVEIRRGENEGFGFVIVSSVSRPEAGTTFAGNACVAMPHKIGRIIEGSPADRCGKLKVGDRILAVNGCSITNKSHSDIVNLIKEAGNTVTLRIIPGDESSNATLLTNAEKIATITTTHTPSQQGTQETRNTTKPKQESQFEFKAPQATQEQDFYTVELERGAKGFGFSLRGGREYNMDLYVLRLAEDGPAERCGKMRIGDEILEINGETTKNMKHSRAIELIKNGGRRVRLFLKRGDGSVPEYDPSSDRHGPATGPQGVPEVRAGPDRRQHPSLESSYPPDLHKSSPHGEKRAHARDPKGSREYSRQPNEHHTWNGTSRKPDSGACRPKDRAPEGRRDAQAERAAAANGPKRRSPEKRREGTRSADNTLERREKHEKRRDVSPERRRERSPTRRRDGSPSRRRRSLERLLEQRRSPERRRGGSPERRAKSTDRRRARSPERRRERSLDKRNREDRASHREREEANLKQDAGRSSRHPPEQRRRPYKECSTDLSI
Sequence of UniProt O15021 (O15021 whole entry, looked up): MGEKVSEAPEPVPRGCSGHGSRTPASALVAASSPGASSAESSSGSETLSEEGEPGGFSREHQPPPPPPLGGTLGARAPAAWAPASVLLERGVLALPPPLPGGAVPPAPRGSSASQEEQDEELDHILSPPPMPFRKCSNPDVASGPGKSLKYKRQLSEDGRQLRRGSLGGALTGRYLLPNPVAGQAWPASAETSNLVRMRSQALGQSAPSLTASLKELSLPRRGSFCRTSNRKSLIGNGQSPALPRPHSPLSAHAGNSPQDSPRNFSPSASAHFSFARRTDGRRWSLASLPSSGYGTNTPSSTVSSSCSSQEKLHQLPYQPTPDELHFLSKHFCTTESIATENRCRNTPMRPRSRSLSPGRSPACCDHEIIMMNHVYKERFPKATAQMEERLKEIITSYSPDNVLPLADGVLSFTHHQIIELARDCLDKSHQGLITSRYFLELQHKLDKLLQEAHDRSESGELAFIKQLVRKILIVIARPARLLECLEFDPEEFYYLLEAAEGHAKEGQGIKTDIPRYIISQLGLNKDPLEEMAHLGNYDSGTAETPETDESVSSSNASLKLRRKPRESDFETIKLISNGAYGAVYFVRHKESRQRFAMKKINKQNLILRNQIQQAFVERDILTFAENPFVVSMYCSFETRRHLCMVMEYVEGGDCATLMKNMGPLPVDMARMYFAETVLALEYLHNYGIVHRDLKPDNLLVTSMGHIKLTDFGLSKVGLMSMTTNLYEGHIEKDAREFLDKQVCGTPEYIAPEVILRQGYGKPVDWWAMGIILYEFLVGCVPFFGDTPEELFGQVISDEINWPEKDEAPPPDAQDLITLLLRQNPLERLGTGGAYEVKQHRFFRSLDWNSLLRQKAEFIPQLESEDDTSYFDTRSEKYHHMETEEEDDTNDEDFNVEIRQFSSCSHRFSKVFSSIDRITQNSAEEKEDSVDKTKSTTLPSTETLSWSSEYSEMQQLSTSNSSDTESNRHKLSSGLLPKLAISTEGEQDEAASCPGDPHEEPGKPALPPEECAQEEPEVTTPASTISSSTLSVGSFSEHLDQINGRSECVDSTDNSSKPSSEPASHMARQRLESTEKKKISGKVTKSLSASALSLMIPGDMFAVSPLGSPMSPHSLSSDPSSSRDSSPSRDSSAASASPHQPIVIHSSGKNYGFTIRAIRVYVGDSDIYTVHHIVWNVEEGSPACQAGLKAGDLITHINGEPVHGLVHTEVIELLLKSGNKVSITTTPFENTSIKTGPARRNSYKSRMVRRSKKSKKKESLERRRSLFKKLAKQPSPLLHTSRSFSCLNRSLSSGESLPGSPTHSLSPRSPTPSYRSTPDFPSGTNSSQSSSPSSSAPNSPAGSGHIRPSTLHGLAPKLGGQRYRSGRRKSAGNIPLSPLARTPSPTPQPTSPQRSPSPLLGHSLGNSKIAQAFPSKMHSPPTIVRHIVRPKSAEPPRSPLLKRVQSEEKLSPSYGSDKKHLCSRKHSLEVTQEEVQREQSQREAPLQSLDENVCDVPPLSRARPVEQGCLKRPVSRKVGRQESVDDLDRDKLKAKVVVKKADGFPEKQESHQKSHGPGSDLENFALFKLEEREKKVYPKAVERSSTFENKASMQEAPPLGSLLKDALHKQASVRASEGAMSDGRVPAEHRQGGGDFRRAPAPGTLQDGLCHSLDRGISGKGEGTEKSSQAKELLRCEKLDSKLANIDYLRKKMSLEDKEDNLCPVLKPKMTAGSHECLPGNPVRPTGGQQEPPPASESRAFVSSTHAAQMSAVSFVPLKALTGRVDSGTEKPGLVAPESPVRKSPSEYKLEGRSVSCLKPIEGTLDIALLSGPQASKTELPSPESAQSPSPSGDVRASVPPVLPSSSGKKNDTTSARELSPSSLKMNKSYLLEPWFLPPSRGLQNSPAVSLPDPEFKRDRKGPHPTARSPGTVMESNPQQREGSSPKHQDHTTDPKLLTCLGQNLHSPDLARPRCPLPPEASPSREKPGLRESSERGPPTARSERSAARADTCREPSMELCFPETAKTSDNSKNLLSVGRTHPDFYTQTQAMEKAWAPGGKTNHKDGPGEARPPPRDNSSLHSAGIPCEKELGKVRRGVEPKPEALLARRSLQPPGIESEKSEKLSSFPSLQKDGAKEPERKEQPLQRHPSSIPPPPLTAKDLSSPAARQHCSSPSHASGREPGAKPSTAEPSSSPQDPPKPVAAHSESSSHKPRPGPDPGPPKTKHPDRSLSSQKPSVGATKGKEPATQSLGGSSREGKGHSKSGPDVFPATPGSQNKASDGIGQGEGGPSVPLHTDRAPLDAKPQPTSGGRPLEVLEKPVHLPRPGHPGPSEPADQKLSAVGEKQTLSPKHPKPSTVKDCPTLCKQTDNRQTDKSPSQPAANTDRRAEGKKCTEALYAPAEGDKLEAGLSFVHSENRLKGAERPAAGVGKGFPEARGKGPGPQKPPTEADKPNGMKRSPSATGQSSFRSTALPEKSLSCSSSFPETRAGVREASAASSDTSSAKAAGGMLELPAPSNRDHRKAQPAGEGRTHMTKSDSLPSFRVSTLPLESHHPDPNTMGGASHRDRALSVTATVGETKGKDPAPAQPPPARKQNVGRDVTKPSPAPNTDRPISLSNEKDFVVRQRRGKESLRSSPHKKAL
Sequence of UniProt Q8NE86 (Q8NE86 whole entry, looked up): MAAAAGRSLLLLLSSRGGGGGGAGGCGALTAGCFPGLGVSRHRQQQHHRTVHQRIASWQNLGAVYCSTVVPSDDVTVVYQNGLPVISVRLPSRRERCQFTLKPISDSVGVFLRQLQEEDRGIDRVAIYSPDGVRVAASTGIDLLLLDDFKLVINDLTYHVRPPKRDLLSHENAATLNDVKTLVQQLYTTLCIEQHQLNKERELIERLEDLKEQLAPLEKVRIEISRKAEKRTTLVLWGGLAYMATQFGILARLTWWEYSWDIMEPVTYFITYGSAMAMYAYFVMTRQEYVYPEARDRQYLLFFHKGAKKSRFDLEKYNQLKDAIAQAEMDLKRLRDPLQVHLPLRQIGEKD

Row | Target | log2 fold change [1] | log2 fold change [2] | log2 fold change [3] | log2 fold change [4] | log2 fold change (Nexturastat A) | log2 fold change (vemurafenib) | log2 fold change [5] | log2 fold change [6] | log2 fold change (givinostat) | log2 fold change (barasertib) | log2 fold change [7] | log2 fold change (volasertib) | log2 fold change [8] | log2 fold change (epoxomicin) | log2 fold change [9] | log2 fold change [10] | log2 fold change [11] | log2 fold change (rosiglitazone) | log2 fold change [12] | log2 fold change [13]
1 | KPNA6 (UniProt O60684) | -0.06 | -0.02 | -0.014 | -0.063 | 0.156 | -0.09 | 0.078 | 0.068 | 0.018 | 0.047 | -0.225 | -0.699 (active) | 0.04 | 0.021 | -0.098 | 0.043 | 0.063 | 0.062 | 0.227 | -0.184
2 | KPNA1 (UniProt P52294) | -0.034 | -0.056 | -0.021 | -0.041 | 0.084 | 0.035 | 0.026 | 0.034 | 0.086 | 0.012 | -0.039 | -0.312 (active) | 0.115 | -0.051 | 0.022 | 0.004 | 0.055 | 0.055 | 0.104 | -0.082
3 | MAGI1 (UniProt Q96QZ7) | 0.041 | 0.041 | -0.027 | -0.023 | 0.074 | 0.018 | -0.009 | -0.026 | -0.013 | -0.008 | 0.041 | 0.031 | 0.026 | -0.045 | 0.005 | 0.012 | -0.041 | 0.016 | 0.014 | -0.011
4 | MAST4 (UniProt O15021) | 0.003 | -0.246 | 0.061 | 0.044 | -0.08 | 0.021 | 0.055 | 0.072 | -0.024 | 0.028 | -0.059 | -0.22 | 0.073 | 0.048 | 0.056 | -0.102 | -0.009 | 0.067 | -0.115 | -0.384
5 | MIA2 (UniProt Q96PC5) | 0.009 | -0.012 | -0.002 | -0.016 | 0.015 | 0.003 | -0.062 | 0.128 | 0.003 | 0.021 | -0.039 | -0.29 (active) | 0.005 | 0.037 | -0.009 | 0.054 | 0.005 | 0.034 | 0.031 | 0.053
6 | KDM5D isoform 3 (UniProt Q9BY66) | -0.132 | -0.144 | 0.036 | 0.039 | -0.08 | 0.003 | 0.128 | -0.004 | 0.014 | 0.108 | -0.305 | -0.404 | 0.032 | 0.163 | -0.01 | 0.034 | 0.223 | 0.108 | -0.14 | -0.059
7 | MCU (UniProt Q8NE86) | 0 | 0.051 | 0.094 | 0.002 | 0.002 | 0.026 | 0.022 | -0.075 | 0.013 | 0.014 | -0.147 | -0.249 (active) | 0.014 | 0.075 | -0.082 | -0.048 | 0.011 | 0.034 | -0.045 | -0.23 (active)
8 | LIMA1 isoform 4 (UniProt Q9UHB6) | -0.082 | 0.133 | -0.014 | 0.033 | 0.004 | 0.061 | 0.011 | -0.033 | 0.032 | -0.025 | -0.006 | -0.115 | -0.021 | 0.003 | -0.015 | 0 | -0.053 | -0.01 | -0.006 | 0.086
